Rab9 prom act = activates the Rab9 promoter | 2.8% of 320,000 active | AID 485297 | Potency, µM (series often up to 9.22 µM), usual class: activators | Huh7 Rab9 promoter-luciferase reporter, luminescence, 24 h; also: nearly all actives have a fitted effect of over 60% in size
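Cells were plated at 1500 per well in reduced-serum medium with 10% FBS and left 2 h. Compound in DMSO was then added for 24 h at 37 °C. Reporter signal was read by luminescence after 10 min with luciferase detection reagent.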
SMN2 splice enh = increases expression of the SMN2 splice variant; Potency, µM (top dose mostly 46.1 µM), hits mostly activators; HEK293 SMN2-luciferase splicing reporter, luminescence, 30-36 h; 2.8% of 210,000 active; also: nearly all actives have a fitted effect of over 55% in size
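qHTS luciferase splicing reporter: luminescence rises when SMN2 exon 7 is included in transfected HEK293 cells. Compound exposure lasted 30-36 h at 37C, with 4.5 mM final sodium butyrate as control, followed by a ONE-Glo read.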
ELG1 repair inh = inhibitors of ELG1-dependent DNA repair in HEK293T cells | HEK293T ELG1-luciferase reporter, luminescence, 16 h; DNA damage induced by 5-fluorouridine | Potency, µM (series often up to 46.1 µM), usual class: inhibitors | 2.3% of 330,000 active | AID 504467; also: nearly all actives have a fitted effect of over 55% in size
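Step one: seed 2,000 cells per well. Step two: pin-transfer compound or DMSO alongside 5-fluorouridine. Step three: incubate 16 hr, 37 °C, 5% CO2. Step four: add ONE-Glo, wait 30 min, read luminescence.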
ELG1 genotox = inducers of genotoxicity in HEK293T ELG1-luciferase cells; HEK293T ELG1-luciferase reporter, luminescence, 16 h; Potency, µM (titrated, usually from 46 µM), usual class: activators; 1.3% of 330,000 active; AID 504466; also: nearly all actives have a fitted effect of over 60% in size
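Reporter readout depends on ELG1 protein level, which increases with genetic stress. After 16 hr compound exposure at 37 °C, luciferase activity was quantified using ONE-Glo.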
FLuc counter = inhibits or activates purified firefly luciferase, miR-21 counter-screen. P08659. 6.9% of 360,000 active. purified FLuc, Km substrates, luminescence inhibition. Potency, µM (doses to about 57.5 µM), usual class: inhibitors; also: nearly all actives have a fitted effect of over 55% in size
Target sequence (P08659 whole entry, looked up): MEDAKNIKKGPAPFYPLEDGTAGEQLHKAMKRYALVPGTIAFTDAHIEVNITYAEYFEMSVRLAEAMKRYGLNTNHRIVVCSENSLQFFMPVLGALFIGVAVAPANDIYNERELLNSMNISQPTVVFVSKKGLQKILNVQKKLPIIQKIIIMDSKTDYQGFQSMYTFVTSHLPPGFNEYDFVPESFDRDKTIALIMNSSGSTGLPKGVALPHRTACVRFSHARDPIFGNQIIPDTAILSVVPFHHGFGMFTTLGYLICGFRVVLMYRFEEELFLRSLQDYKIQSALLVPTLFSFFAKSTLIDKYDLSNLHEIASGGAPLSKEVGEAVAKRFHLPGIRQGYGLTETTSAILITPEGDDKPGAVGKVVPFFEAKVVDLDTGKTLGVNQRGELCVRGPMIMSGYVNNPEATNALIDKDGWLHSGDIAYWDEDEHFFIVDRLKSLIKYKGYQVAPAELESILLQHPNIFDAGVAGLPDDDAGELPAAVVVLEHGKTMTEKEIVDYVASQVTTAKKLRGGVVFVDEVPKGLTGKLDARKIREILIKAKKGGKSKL
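Biochemical qHTS of compounds, final roughly 60 µM downward over six points, against 10 nM purified firefly luciferase using Km concentrations of substrates (10 uM D-luciferin, 10 uM ATP) in Tris acetate pH 7.5 buffer; luminescence output.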
NPC1 prom act = NPC1 promoter activation | Huh7 NPC1 promoter luciferase reporter, 24 h | Potency, µM (doses to about 9.22 µM), actives largely listed as activators | 2.4% of 320,000 active; also: nearly all actives have a fitted effect of over 60% in size
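Luminescence from an NPC1 promoter-driven luciferase reporter in stably transfected Huh7 cells was measured after 24 h compound treatment at 37 °C, followed by 10 min ambient incubation with luciferase detection reagent.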
A number is an active result; . = inactive; ? = inconclusive; / = no result given; [ ] = dose if it differs, or a comment. Compounds with a hit are over-represented: about 9.3% of the library has one in this group of screens. Calls follow the shape of the dose curve; as a rule, active = well fitted curve in the direction sought with a large enough effect; inconclusive = small, poorly fitted or top-dose-only effect, or another doubt; inactive = no such curve, though single readings can be large; an effect the other way counts as inactive or inconclusive.

SMILES | Rab9 prom act | SMN2 splice enh | ELG1 repair inh | ELG1 genotox | FLuc counter | NPC1 prom act
CN(C)S(=O)(=O)c1cccc(NC(=O)CSc2nc3ccccc3[nH]2)c1 | . | . | 13µM | . | . | .
CCC(=O)n1nc(-c2ccc(OC)cc2)nc1SC | ? | ? | ? | ? | 19µM | .
CN(C)S(=O)(=O)c1cccc(N=C2NN=C(c3ccccc3)CS2)c1 | . | . | ? | . | ? | .
CC(=O)Oc1ccc2nc(/C=C/c3ccccc3)oc(=O)c2c1 | . | / | . | . | 1.1µM | .
O=C(Nc1ccccc1O)c1ccc2c(c1)C(=O)N(c1ccccc1)C2=O | . | / | . | . | . | .
COc1cc(Nc2cc(C)nc3ncnn23)cc(OC)c1OC | . | 14µM | ? | ? | . | .
C/C(NC(=O)c1ccccc1F)=C1\C(=O)C[C@@H]2[C@H]1C2(C)C | ? | / | ? | ? | 15µM | ?
Cc1ccc(-n2c(C)cc(C(=O)COC(=O)c3ccc[nH]c3=O)c2C)cc1C | ? | 7.08µM | ? | ? | 6.01µM | ?
O=C(/C=C/c1ccco1)OCc1nnc(-c2ccc(Cl)cc2)o1 | . | . | . | . | . | .
CC(=O)Nc1nc(-c2ccccc2)nc(-c2ccccc2OC(C)=O)n1 | . | . | 21µM | . | . | .
CCN(CC)C(=O)c1cc(Cl)ccn1 | . | . | . | . | . | .
COC1c2ccccc2C(=O)N1CCc1ccc(Cl)cc1 (stereo unspecified) | . | / | ? | . | . | .
Fc1cccc(Cl)c1/C=N/Nc1ccccn1 | . | ? | ? | . | . | .
CCOC(=O)C(C)(C)N(Cc1ccc(C)cc1)S(=O)(=O)c1ccc(Cl)c([N+](=O)[O-])c1 | . | . | ? | . | . | .
COc1cccc(NC(=O)c2ccccc2-c2nc(-c3cccc(C)c3)no2)c1 | . | . | ? | . | 17µM | ?
Cc1ccc(NC(=O)c2ccccc2)s1 | 0.63µM | 2µM | ? | ? | 2.7µM | 0.71µM
Cc1nc2ccc(NC(=O)c3ccc(S(=O)(=O)N4CCOCC4)cc3)cc2s1 | . | . | 9.2µM | . | . | .
C=CCN1c2ccccc2[C@]23C[C@@H](C(=O)OC)N(C(=O)c4ccco4)C2=NC(C(=O)OC)=C(C(=O)OC)[C@H]13 | . | .[9.22 µM] | . | . | . | .
O=C(/C=C/c1ccc(Cl)cc1)NCc1ccco1 | . | . | ? | . | 13µM | .
COc1ccc(NC(=O)COC(=O)Cc2ccc(-c3ccccc3)cc2)c(OC)c1 | . | . | . | . | 13µM | .
CC1=NN(c2ccccc2)C(=O)/C1=C/c1cn(C)c2ccccc12 | . | / | . | . | 6µM | .
COc1cc(/C=C/C(=O)N2CCCc3ccccc32)cc(OC)c1OC | . | . | 8.2µM | . | . | .
Cc1ccc(N=CC=C2OC(C)(C)C(C)(C)O2)c(C)c1 | . | . | ? | . | 7.57µM | .
CCOC(=O)CCCn1ncn2c(cc3occc32)c1=O | . | . | ? | 21µM | ? | .
Cc1ccc(S(=O)(=O)N2CCN(Cc3cc(=O)n4ccccc4n3)CC2)cc1C | . | / | . | . | . | .
SMILES | Rab9 prom act | SMN2 splice enh | ELG1 repair inh | ELG1 genotox | FLuc counter | NPC1 prom act
Cc1ccc2[nH]c(=O)c3cc(C(=O)N4CCN(C(=O)c5ccco5)CC4)sc3c2c1 | . | . | 16µM | . | . | .
Cc1ccc(CCNc2ncnc3onc(-c4ccc(F)cc4)c23)cc1 | / | / | / | / | . | /
O=C(COc1ccccc1Cl)NC(=O)NC1CCCC1 | ? | . | ? | ? | 13µM | .
COc1ccc(S(=O)(=O)N2CCCC2)cc1C(C)C | . | . | . | . | . | .
CCn1c(SCC(=O)Nc2ccc3c(c2)OCO3)nnc1-c1cnccn1 | . | . | . | . | . | .
COc1cccc(/C=C2\SC(=S)N(CCCC(=O)N3CCCCC3CCO)C2=O)c1 (stereo unspecified) | . | / | ? | . | ? | .
Oc1ccc(Nc2nc(-c3ccc(Cl)cc3)cs2)cc1 | / | . | / | / | / | /
CC(=O)NC(CC(=O)NCCN1C(=O)S/C(=C\c2ccccc2)C1=O)c1ccccc1 (stereo unspecified) | . | / | . | . | . | .
Fc1ccccc1C1CC(c2ccco2)=Nc2ccccc2S1 (stereo unspecified) | . | / | ? | ? | 21µM | .
CCOC(=O)c1ccc(NC(=O)CNC(=O)c2ccccc2)cc1 | . | . | . | . | . | .
CCc1ccc(C(=O)Cn2ccsc2=N)cc1 | 0.71µM | / | ? | ? | 1.3µM | 1.6µM
CCN1CCN(Cc2ccc(NC(=O)c3cc(NC(=O)c4cc5cccc(OC)c5o4)cc(OC)c3)cc2C(F)(F)F)CC1 | . | / | . | . | ? | .
COc1ccc2c(c1)O[C@H](c1ccc3c(c1)OCO3)[C@@H](O)C2=O | . | 12.6µM | ? | . | ? | .
CCC(=O)Nc1cccc(-n2nnnc2SCC(=O)NCc2ccco2)c1 | . | . | . | . | . | .
C/C(=N\Nc1ncc(Cl)cc1Cl)c1ccccn1 | . | . | ? | ? | 0.17µM | .
COc1cc(Nc2nnc(C)s2)c(Cl)cc1Cl | . | . | . | . | . | .
Cn1cccc1/C=C1\SC(=O)N(c2ccc(O)cc2)C1=O | ? | 13µM | ? | ? | ? | ?
CCC1CCC(C(=O)NC(C(=O)Nc2ccc3c(c2)OCCO3)C(C)C)CC1 (stereo unspecified) | . | . | ? | 16.4µM | ? | .
Cn1/c(=N/N=C/c2ccc(Cl)c([N+](=O)[O-])c2)sc2ccccc21 | . | . | ? | . | ? | ?
COc1ccc(C(C)(C)C)cc1NC(=O)c1[nH]c(C)c(C(C)=O)c1C | . | / | 5.8µM | . | . | .
CCn1c(SC(C)C(=O)NCC2CCCO2)nc2scc(-c3ccccc3)c2c1=O (stereo unspecified) | . | / | ? | . | . | .
Cc1ccc(NC(=O)CCC(=O)NNC(=O)c2cccs2)cc1C | . | . | ? | . | . | .
Cc1cc(N2CCOCC2)nc2ccc(NC(=O)C3CCC(C)CC3)cc12 (stereo unspecified) | . | . | . | . | . | .
COc1ccc(C(=O)n2nnc3ccccc32)cc1OC | . | . | . | . | ? | .
CCN(CC)C(=O)COc1ccc(/C(C)=N/NC(=O)c2ccccc2O)cc1 | ? | . | ? | . | 6.75µM | .
SMILES | Rab9 prom act | SMN2 splice enh | ELG1 repair inh | ELG1 genotox | FLuc counter | NPC1 prom act
O=C(NCc1cc([N+](=O)[O-])ccc1O)c1cccnc1Sc1ccccc1 | . | / | . | . | 16.9µM | .
CC(C)NC(=O)c1ccc2c3n(nc2c1)-c1ccccc1CO3 | ? | / | ? | ? | 0.43µM | 0.28µM
O=C(CN1CCN(Cc2ccc(F)cc2Cl)C1=O)NCCc1ccccc1 | . | . | ? | . | . | .
Cc1noc(NS(=O)(=O)c2ccc(NC(=O)C(C)(C)C)cc2)c1C | . | / | . | . | . | .
Cc1ccc(-n2ncc(C(=O)N3CCc4ccccc4C3)c2C2CCN(C(=O)OC(C)(C)C)CC2)cc1C | / | / | / | / | . | /
CC(=O)Nc1cccc(OCCCNC(=O)c2ccc(F)cc2)c1 | . | / | ? | . | ? | .
Cc1ccc(-c2nc3ccccc3nc2-c2ccccc2)cc1 | . | / | . | . | . | .
COc1cccc(-c2cc(C(=O)Nc3ccncc3)c3ccccc3n2)c1 | . | / | . | . | 17µM | .
NS(=O)(=O)c1cccc(NC(=O)c2cccc(N3C(=O)c4ccccc4C3=O)c2)c1 | / | / | . | . | / | /

Assay outcomes deposited in PubChem BioAssay by National Center for Advancing Translational Sciences (NCATS).
